# Data reported in the supplement of paper PMC10849652.
# About 8,800 targets were measured; listed, in parts, are those with a hit and a random draw of the rest. About 0.5% of all pairs of compound and target were hits. Values without a mark were called inactive.
# Legend:
# Assay in all cases: log2 fold change, soluble protein after heating vs DMSO (PISA); higher = thermal stabilisation; K562 lysate, 10 uM; active = over 0.2 and 3.5 SD of the protein, either way, in both replicates (recomputed)
# [1] = compound: NCC(=O)Nc1ccc(-n2nc(C(F)(F)F)cc2-c2ccc3c(ccc4ccccc43)c2)cc1
# Summary of the method: (§1)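 The values are log-two fold changes in thermal stability compared with solvent controls and come from duplicates. They were obtained by TMTpro 16plex LC-MS/MS, with channel sums equalised, on the supernatant after 21,000xg for 90 min. That supernatant came from crude K562 extract at 1 mg/mL protein treated with 10 μM compound for 30 min, heated for 3 min across 48°C-58°C, pooled and brought to 0.5% NP-40 at 4°C.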
# vorinostat = compound: O=C(CCCCCCC(=O)Nc1ccccc1)NO [vorinostat]
# Summary of the method: as §1
# silmitasertib = compound: O=C(O)c1ccc2c(c1)nc(Nc1cccc(Cl)c1)c1ccncc12 [silmitasertib]
# Summary of the method: as §1
# [2] = compound: O=C1NC(=O)C(c2cnc3ccccn23)=C1c1cn2c3c(cc(F)cc13)CN(C(=O)N1CCCCC1)CC2
# Summary of the method: as §1
# entospletinib = compound: c1cn2cc(-c3ccc4cn[nH]c4c3)nc(Nc3ccc(N4CCOCC4)cc3)c2n1 [entospletinib]
# Summary of the method: as §1
# Sequence of UniProt B2RTY4 (B2RTY4 whole entry, looked up): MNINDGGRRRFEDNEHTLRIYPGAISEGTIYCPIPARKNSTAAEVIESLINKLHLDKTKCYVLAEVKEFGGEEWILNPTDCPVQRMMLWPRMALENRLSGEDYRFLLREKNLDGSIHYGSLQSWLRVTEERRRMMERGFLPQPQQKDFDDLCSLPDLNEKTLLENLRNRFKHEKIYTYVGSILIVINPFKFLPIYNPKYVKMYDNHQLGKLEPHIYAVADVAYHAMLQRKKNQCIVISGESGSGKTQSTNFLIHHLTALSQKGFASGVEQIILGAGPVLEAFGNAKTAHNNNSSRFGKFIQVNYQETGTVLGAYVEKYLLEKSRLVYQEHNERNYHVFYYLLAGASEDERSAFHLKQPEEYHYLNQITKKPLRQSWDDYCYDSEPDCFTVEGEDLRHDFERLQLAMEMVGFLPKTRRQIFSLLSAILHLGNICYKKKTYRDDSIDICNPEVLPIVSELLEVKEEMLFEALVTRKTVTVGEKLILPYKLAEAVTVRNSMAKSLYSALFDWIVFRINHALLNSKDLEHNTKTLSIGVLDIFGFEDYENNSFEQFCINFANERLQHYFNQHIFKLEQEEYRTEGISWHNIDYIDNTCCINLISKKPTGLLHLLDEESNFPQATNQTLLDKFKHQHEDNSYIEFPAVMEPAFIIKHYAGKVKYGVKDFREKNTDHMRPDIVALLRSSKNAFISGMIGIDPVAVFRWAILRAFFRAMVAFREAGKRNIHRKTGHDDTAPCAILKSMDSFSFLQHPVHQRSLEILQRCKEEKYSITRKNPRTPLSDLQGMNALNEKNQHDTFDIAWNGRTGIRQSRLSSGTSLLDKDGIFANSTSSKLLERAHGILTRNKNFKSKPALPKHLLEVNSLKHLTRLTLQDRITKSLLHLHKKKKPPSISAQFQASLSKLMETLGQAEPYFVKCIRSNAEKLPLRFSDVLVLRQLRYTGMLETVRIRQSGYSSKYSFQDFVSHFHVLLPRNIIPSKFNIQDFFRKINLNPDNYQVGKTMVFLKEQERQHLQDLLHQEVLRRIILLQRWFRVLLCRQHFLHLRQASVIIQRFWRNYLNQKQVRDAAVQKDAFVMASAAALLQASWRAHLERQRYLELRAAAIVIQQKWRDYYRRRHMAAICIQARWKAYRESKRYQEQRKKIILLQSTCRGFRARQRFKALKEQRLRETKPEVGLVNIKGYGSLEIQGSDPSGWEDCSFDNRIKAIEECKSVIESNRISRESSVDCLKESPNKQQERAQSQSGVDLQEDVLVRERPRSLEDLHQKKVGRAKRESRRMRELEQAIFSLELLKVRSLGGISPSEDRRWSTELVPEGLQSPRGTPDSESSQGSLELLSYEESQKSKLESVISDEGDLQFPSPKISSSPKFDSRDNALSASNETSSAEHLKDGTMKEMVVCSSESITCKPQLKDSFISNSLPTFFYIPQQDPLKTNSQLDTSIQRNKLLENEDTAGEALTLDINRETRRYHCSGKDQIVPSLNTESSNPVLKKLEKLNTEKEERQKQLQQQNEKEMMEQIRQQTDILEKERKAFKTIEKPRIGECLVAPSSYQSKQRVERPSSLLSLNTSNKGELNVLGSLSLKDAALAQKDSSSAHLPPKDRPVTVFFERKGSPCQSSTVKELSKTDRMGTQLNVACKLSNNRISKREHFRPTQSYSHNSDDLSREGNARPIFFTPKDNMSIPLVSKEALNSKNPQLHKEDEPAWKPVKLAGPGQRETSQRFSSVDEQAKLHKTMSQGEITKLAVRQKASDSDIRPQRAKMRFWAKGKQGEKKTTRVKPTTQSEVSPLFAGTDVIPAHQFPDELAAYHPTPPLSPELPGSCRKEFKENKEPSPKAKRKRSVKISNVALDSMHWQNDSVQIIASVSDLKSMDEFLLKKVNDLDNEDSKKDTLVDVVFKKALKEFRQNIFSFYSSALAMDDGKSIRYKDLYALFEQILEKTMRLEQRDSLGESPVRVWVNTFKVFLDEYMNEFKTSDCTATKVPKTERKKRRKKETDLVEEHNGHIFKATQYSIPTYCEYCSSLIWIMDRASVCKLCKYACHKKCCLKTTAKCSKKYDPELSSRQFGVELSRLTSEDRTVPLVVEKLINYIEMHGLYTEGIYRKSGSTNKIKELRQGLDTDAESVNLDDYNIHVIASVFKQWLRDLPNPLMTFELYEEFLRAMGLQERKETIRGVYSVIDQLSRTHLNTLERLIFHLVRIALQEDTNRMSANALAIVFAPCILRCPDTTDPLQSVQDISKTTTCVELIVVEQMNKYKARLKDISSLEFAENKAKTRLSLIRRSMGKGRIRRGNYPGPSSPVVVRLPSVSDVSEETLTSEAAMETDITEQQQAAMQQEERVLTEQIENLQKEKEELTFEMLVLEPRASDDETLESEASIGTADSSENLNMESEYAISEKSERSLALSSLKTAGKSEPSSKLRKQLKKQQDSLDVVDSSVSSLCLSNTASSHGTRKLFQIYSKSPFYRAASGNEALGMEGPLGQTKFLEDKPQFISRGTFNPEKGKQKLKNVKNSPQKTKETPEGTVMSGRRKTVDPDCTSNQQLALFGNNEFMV
# Sequence of UniProt Q96NT1 (Q96NT1 whole entry, looked up): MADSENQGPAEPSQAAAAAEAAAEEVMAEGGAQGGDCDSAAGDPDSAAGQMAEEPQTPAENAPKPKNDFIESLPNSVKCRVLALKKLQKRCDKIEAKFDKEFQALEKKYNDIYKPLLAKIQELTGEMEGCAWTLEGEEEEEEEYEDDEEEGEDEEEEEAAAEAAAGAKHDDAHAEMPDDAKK
# Sequence of UniProt P52701 (P52701 whole entry, looked up): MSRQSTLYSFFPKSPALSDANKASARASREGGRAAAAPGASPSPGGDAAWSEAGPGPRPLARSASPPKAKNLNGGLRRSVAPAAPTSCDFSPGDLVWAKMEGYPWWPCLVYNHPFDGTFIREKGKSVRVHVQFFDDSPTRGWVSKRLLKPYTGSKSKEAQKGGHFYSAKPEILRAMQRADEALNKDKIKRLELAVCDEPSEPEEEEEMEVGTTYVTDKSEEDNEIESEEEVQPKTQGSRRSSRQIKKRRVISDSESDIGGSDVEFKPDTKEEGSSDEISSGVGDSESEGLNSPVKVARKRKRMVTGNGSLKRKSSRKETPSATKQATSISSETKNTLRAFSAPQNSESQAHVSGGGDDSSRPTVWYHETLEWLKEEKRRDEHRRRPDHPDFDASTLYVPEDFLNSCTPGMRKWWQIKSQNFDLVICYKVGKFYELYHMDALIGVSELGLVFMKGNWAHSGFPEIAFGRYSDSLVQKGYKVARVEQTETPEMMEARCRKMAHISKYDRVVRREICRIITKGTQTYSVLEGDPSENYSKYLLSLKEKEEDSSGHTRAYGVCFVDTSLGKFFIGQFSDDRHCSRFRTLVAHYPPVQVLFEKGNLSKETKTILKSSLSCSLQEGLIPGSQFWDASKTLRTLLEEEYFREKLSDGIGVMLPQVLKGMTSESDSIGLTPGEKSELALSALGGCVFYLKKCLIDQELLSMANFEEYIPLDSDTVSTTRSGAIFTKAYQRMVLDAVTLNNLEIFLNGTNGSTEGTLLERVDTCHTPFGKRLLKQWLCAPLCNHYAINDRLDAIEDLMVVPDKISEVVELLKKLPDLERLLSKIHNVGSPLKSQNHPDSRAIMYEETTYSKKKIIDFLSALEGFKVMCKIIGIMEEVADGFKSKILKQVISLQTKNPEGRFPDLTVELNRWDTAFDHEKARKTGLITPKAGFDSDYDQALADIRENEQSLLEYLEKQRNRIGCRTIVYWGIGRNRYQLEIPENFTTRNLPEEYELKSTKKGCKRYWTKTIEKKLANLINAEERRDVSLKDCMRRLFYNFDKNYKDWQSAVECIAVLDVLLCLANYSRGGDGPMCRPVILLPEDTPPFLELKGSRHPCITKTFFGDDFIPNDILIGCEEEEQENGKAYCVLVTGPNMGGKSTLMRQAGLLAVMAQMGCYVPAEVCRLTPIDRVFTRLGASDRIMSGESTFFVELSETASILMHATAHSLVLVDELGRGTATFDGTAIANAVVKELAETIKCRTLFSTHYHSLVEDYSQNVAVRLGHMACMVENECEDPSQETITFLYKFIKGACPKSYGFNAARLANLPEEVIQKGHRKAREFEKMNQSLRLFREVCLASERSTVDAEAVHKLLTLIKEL
# Sequence of MTHFD1, A0A384N5Y3 (A0A384N5Y3 whole entry, looked up): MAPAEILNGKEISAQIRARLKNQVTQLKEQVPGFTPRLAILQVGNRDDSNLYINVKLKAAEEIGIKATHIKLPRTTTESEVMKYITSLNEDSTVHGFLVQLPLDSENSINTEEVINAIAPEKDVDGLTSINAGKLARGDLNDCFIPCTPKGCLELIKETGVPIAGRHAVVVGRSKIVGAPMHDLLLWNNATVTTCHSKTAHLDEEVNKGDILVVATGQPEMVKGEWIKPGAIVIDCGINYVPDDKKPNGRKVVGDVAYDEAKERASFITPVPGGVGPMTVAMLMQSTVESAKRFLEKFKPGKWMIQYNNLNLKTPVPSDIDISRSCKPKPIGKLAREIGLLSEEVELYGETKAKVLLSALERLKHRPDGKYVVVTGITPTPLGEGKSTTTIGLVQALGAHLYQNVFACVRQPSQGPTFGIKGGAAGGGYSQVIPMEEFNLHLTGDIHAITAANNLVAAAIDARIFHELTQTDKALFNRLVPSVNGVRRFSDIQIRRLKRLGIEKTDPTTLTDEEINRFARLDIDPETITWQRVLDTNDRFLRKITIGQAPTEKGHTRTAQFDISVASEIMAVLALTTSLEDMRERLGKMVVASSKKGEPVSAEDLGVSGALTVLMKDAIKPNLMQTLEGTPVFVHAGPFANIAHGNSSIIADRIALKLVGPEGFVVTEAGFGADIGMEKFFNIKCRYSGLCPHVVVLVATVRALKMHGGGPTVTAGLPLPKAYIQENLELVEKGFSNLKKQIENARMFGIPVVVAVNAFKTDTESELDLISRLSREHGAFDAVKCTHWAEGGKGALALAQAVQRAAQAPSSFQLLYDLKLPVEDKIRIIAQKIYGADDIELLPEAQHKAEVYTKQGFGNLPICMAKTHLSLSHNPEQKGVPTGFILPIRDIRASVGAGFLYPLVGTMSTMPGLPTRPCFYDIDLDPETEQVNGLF
# Sequence of UniProt Q15843 (Q15843 whole entry, looked up): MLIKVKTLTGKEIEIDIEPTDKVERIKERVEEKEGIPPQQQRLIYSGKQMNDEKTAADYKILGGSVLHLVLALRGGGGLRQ
Target,log2 fold change [1],log2 fold change (vorinostat),log2 fold change (silmitasertib),log2 fold change [2],log2 fold change (entospletinib)
NUP188 (UniProt Q5SRE5),-0.002,-0.36 (active),0.073,-0.009,-0.003
NSUN2 (UniProt Q08J23),0.004,-0.42 (active),0.03,-0.007,0.011
NCAPH (UniProt Q15003),-0.031,-0.33 (active),0.009,-0.01,-0.004
MT-ND1 (UniProt P03886),0.002,0.072,0.033,0.015,0.121
NCAPH2 (UniProt Q6IBW4),0.052,-0.277 (active),0,0.037,-0.008
OGT (UniProt O15294),0.002,-0.42 (active),0.035,0.045,0.021
NCAPD2 (UniProt Q15021),-0.01,-0.332 (active),0.01,-0.005,-0.001
NCOR2 (UniProt C9J0Q5),0.093,-0.27 (active),-0.016,0.011,-0.074
NAT1 (UniProt P18440),-0.049,0.144,0.275 (active),0.032,-0.04
NQO1 (UniProt P15559),0.008,-0.132,0.038,0.023,-0.027
MRPL51 (UniProt Q4U2R6),-0.03,-0.067,-0.054,0.121,0.003
NUP205 (UniProt Q92621),0.003,-0.335 (active),0.037,0.001,0.005
NOC2L (UniProt Q9Y3T9),-0.055,-0.126,0.031,0.009,0.028
NUP160 (UniProt Q12769),-0.036,-0.291 (active),0.082,0.022,0.009
NMRAL1 (UniProt Q9HBL8),-0.023,-0.009,0.047,-0.04,0.012
NBN (UniProt O60934),-0.009,-0.21 (active),0.023,-0.008,-0.005
NF1 (UniProt P21359),0.03,-0.634 (active),0.037,0.01,0.025
NAP1L5 (UniProt Q96NT1),0.023,0.059,0.033,-0.049,0.071
NIPBL (UniProt Q6KC79),-0.024,-0.357 (active),0.101,-0.005,0.071
NLRP2 (UniProt Q9NX02),-0.031,-0.528 (active),0.062,-0.015,0.011
MTHFD1L (UniProt B7ZM99),0.031,-0.408 (active),0.07,0.045,-0.02
PAK4 (UniProt O96013),-0.003,-0.458,-0.038,0.028,0.05
NACC1 (UniProt Q96RE7),-0.014,-0.231 (active),0.024,-0.004,-0.036
OCRL (UniProt Q01968),0.134,-0.43 (active),0.032,0.019,-0.032
MYO9A isoform 4 (UniProt B2RTY4),-0.051,0.084,-0.019,-0.03,
NOA1 (UniProt Q8NC60),0.065,-0.411 (active),0.049,0.048,-0.008
NEBL isoform 2 (UniProt O76041),-0.019,0.146,-0.019,-0.016,-0.01

Target,log2 fold change [1],log2 fold change (vorinostat),log2 fold change (silmitasertib),log2 fold change [2],log2 fold change (entospletinib)
PAIP2 (UniProt Q9BPZ3),0.033,0.054,-0.052,-0.025,-0.027
NARS2 (UniProt Q96I59),0.063,-0.344 (active),0.05,-0.029,-0.079
MSH3 (UniProt P20585),0.044,-0.316 (active),0.055,-0.017,0.025
NMT1 (UniProt P30419),-0.35 (active),0.028,-0.03,-0.036,0.034
NCAPG2 (UniProt Q86XI2),0.002,-0.598 (active),0.015,-0.016,0.009
NBEAL2 (UniProt Q6ZNJ1),-0.025,-0.341 (active),0.047,0.02,0.026
MYO10 (UniProt Q9HD67),0.401,-0.038,0,0.159,
MTA2 (UniProt O94776),0.034,-0.352 (active),0.02,0.006,0.021
NCKAP1L (UniProt P55160),0.288,-0.444 (active),-0.039,-0.001,0.029
"MTHFD1, A0A384N5Y3",0.036,-0.243 (active),0.056,0.028,0.026
NUB1 (UniProt Q9Y5A7),-0.004,-0.333 (active),-0.027,0.031,0.001
PAK1 (UniProt Q13153),0.008,0.13,-0.046,-0.001,0.051
NPLOC4 isoform 2 (UniProt Q8TAT6),0,0.028,-0.016,0.018,0.031
PARP14 (UniProt Q460N5),-0.006,-0.391 (active),0.009,0.149,-0.014
MYCBP (UniProt Q99417),0.006,0.113,-0.015,-0.025,-0.075
ORC5 (UniProt O43913),0.023,-0.377 (active),0.072,0.011,0.066
MYO1C (UniProt O00159),-0.017,-0.171,0.015,0.11,0.033
PARG (UniProt Q86W56),0.006,-0.363 (active),-0.035,0.018,0.006
NEDD8 (UniProt Q15843),-0.033,0.195,-0.12,0.038,-0.082
NSL1 (UniProt Q96IY1),-0.012,-0.528 (active),-0.022,-0.005,0.03
NTMT1 (UniProt Q9BV86),0.008,-0.366 (active),0.026,0.01,0.049
NUMB (UniProt P49757),0,-0.315 (active),-0.014,-0.066,0
MTCH2 (UniProt Q9Y6C9),-0.016,-0.432 (active),-0.001,-0.075,0.026
MSH6 (UniProt P52701),0.008,-0.287 (active),0.063,0.016,-0.012
NUDT4 (UniProt Q9NZJ9),-0.144,-0.162,0.028,0.03,-0.01
PANK4 (UniProt Q9NVE7),0.012,-0.423 (active),-0.03,0.055,0.035
NR2C2 isoform 2 (UniProt P49116),-0.024,-0.233,0.041,0.008,0.028
